Measurements published in PubChem BioAssay (Tox21).
A number with no mark means an inactive call. Records with an inconclusive call do not appear. Entries that show only a call come without a potency. Activity calls are given as the source filed them. Unless noted, the call rests on the fitted dose curve.

Legend:
[1] = Nuclear factor erythroid 2-related factor 2/antioxidant responsive element (Nrf2/ARE) small molecule agonists: qHTS cell viability counter screen in human keratinocytes (AID 1919968; active means well fitted curve in the direction sought with a large enough effect in the repeat runs; an effect the other way counts as inactive or inconclusive; further: nearly all actives have a fitted effect of over 55% in size; further: potency means the concentration at half of the fitted maximal effect)
Method in brief: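 KeratinoSens cells (HaCaT keratinocytes stably carrying an ARE-luciferase reporter) were seeded at 1,500 cells/well and rested 5 h at 37 C/5% CO2. They were then exposed to compounds in DMSO for 23 h. Viability was read by CellTiter-Fluor fluorescence after 1 h.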

[2] = molecular target: Gonadotropin-releasing hormone receptor (Homo sapiens) (UniProt P30968); experiment: Human gonadotropin-releasing hormone receptor (GnRHR) small molecule agonists, calcium flux assay in GnRHR-HEK293 cells (AID 1920063); further: nearly all actives have a fitted effect of over 35% in size; further: potency means the concentration at half of the fitted maximal effect
Gonadotropin-releasing hormone receptor (Homo sapiens), sequence (P30968 whole entry, looked up): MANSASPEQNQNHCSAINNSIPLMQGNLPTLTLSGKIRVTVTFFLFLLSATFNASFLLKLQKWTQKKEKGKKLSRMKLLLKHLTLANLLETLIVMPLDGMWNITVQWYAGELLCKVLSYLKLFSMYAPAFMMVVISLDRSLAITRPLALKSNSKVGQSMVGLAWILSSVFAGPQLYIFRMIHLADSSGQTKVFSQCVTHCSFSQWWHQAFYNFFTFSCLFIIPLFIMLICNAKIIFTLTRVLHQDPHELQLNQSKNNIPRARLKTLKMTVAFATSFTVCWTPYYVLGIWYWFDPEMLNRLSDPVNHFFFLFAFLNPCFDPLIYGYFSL
Method in brief: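 HEK293 cells stably expressing human GnRHR were plated 18 h at 37 °C, loaded with calcium dye 1 h at 37 °C, then given compound in agonist mode; fluorescence (Ex/Em 480/540) read kinetically for 3 min at 1 s intervals.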

[3] = molecular target: KiSS-1 receptor (Homo sapiens) (UniProt Q969F8); experiment: Human kisspeptin (KISS1R) small molecule agonists, calcium flux assay in KISS1R-HEK293 cells (AID 1920064; active means well fitted curve in the direction sought with a large enough effect in the repeat runs; an effect the other way counts as inactive or inconclusive)
KiSS-1 receptor (Homo sapiens), sequence (Q969F8 whole entry, looked up): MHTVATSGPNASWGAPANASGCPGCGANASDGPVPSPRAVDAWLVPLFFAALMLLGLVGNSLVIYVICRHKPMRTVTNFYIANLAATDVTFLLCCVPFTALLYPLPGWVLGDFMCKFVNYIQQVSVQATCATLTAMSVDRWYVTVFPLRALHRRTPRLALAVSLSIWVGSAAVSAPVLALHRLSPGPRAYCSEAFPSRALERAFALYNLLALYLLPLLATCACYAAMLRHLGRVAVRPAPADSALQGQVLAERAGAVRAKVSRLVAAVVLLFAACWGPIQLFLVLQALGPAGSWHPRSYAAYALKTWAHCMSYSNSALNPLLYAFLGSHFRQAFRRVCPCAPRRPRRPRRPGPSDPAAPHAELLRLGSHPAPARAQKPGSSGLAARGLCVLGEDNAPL
Method in brief: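 HEK293 cells stably expressing human KISS1R were plated 18 h at 37 °C, loaded with calcium dye for 1 h at 37 °C, then given compound by pin tool. Fluorescence (Ex/Em 480/540) was read kinetically for 3 min.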

[4] = G protein-coupled receptor (GPCR) small molecule agonists, calcium flux assay: HEK293 wild type cell line counter screen (AID 1920065)
Method in brief: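 Cells were plated and cultured 18 h at 37 C/5% CO2, then loaded with calcium dye for 1 h at 37 C. Compounds in DMSO were pin-transferred in agonist mode, and fluorescence (Ex/Em 480/540) was read kinetically for 3 min at 1 s intervals.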

[5] = p53 small molecule agonists, cell-based qHTS assay with human liver microsomes (AID 1963577);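 further: p53 response element beta-lactamase reporter cells with liver microsomes plus NADPH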
Method in brief: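 With metabolic activation: human liver microsomes (0.5 mg/mL final) plus NADPH (0.5 mg/mL final) added alongside compounds to p53RE-bla cells; 16 h 37 C exposure; beta-lactamase read by LiveBLAzer fluorescence.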

[6] = p53 small molecule agonists, cell-based qHTS assay with rat liver microsomes (AID 1963578)
Method in brief: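 Metabolic activation by rat liver microsomes and NADPH, each 0.5 mg/mL final, added right after compounds to p53RE-bla reporter cells (4,000/well, plated 5 h earlier). 16 h at 37 C, then LiveBLAzer substrate for 2 h at room temperature in the dark; fluorescence read-out.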

[7] = p53 small molecule agonists, cell-based qHTS assay with human liver microsomes: qHTS cell viability counter screen (AID 1963579); further: nearly all actives have a fitted effect of over 45% in size
Method in brief: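 Metabolic activation used human liver microsomes and NADPH, both 0.5 mg/mL final, over 16 hours at 37 C on p53RE-bla cells (4,000/well). Cytotoxicity measured by CellTiter-Glo luminescence, 30 min at room temperature.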

[8] = p53 small molecule agonists, cell-based qHTS assay with rat liver microsomes: qHTS cell viability counter screen (AID 1963580); further: nearly all actives have a fitted effect of over 45% in size
Method in brief: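 In HCT-116 cells carrying a p53 response element-bla reporter, compounds were metabolically activated in situ by rat liver microsomes with NADPH over 16 h. Cell ATP content then served as the cytotoxicity measure.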

[9] = p53 small molecule agonists, cell-based qHTS assay: qHTS cell viability counter screen (AID 1963581); further: nearly all actives have a fitted effect of over 45% in size
Method in brief: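 p53RE-bla HCT-116 cells were exposed to compounds for 16 h at 37 C; after the beta-lactamase FRET read in the same wells, CellTiter-Glo was added and luminescence (intracellular ATP) read after 30 min at room temperature.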

[10] = p53 small molecule agonists, cell-based qHTS assay (AID 1963582; active means well fitted activation curve with a large enough effect in the signal ratio in the repeat runs, not every such curve was filed as active; the % refers to the signal ratio)
Method in brief: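 p53RE-bla beta-lactamase reporter cells rested 5 h at 37 C/5% CO2, then received compounds in DMSO by pin transfer and were incubated 16 h at 37 C. LiveBLAzer B/G FRET substrate was loaded for 2 h at room temperature before fluorescence reading.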

[11] = molecular target: 5-hydroxytryptamine receptor 2A (Homo sapiens) (UniProt P28223); experiment: 5-hydroxytryptamine receptor 2A (HTR2A) small molecule antagonists, cell-based qHTS assay (AID 1963586); further: nearly all actives have a fitted effect of over 45% in size
5-hydroxytryptamine receptor 2A (Homo sapiens), sequence (P28223 whole entry, looked up): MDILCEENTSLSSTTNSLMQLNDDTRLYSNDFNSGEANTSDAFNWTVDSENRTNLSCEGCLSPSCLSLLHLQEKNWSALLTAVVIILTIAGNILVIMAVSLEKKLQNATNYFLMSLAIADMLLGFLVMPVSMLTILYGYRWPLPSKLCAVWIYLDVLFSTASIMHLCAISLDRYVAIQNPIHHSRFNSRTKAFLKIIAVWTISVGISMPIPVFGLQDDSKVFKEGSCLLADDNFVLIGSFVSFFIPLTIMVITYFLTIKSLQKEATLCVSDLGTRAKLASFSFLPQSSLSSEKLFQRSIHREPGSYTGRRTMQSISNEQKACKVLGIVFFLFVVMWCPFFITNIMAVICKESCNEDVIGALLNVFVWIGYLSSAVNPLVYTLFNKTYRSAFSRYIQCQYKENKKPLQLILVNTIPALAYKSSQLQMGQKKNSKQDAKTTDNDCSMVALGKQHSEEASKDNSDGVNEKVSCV
Method in brief: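 Antagonist-mode intracellular calcium assay: DOI (4 nM) added after 5 min compound pre-incubation at room temperature to dye-loaded HTR2A-CHO cells. Fluorescence followed for 3 min, sampled every second.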

[12] = molecular target: 5-hydroxytryptamine receptor 2A (Homo sapiens) (UniProt P28223); experiment: 5-hydroxytryptamine receptor 2A (HTR2A) small molecule agonists, cell-based qHTS assay (AID 1963587); further: nearly all actives have a fitted effect of over 30% in size
Method in brief: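 HTR2A-CHO cells, plated 18 h at 37 C/5% CO2, dye-loaded 1 h at 37 C; compounds in DMSO added by pin tool (agonist mode). Intracellular calcium flux read as kinetic fluorescence on FDSS over 2 min at 1 s intervals.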

[13] = molecular target: Muscarinic acetylcholine receptor M1 (Homo sapiens) (UniProt P11229); experiment: Cholinergic receptor muscarinic 1 (CHRM1) small molecule antagonists, cell-based qHTS assay (AID 1963588); further: nearly all actives have a fitted effect of over 40% in size
Muscarinic acetylcholine receptor M1 (Homo sapiens), sequence (P11229 whole entry, looked up): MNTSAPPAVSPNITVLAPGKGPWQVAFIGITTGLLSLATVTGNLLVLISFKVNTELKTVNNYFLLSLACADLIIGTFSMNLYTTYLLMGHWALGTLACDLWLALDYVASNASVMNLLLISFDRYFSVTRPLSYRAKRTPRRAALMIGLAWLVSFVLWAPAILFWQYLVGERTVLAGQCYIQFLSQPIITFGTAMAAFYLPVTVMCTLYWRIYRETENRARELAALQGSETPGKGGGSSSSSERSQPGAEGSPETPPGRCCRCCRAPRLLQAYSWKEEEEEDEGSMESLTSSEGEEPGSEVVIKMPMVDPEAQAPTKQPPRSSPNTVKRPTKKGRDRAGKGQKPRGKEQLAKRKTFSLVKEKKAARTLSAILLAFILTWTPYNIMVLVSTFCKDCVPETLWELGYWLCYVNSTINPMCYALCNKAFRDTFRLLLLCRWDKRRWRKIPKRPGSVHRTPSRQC
Method in brief: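 CHRM1-CHO calcium-flux assay, antagonist mode. Cells were seeded 18 h, dye-loaded 1 h at 37 C and given compound for 5 min at RT, then acetylcholine was added at 50nM. FDSS fluorescence was read 3 min; 15 concentrations, three runs.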

[14] = molecular target: Muscarinic acetylcholine receptor M1 (Homo sapiens) (UniProt P11229); experiment: Cholinergic receptor muscarinic 1 (CHRM1) small molecule agonists, cell-based qHTS assay (AID 1963589); further: nearly all actives have a fitted effect of over 35% in size
Method in brief: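 CHO cells stably expressing human CHRM1, seeded 18 h at 37 C/5% CO2, dye-loaded 1 h at 37 C, then given compound in agonist mode; intracellular calcium fluorescence read kinetically at 1 s intervals. Fifteen concentrations, three independent runs.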

[15] = molecular target: Beta-2 adrenergic receptor (Homo sapiens) (UniProt P07550); experiment: Adrenergic beta2 receptor (ADRB2) small molecule antagonists, cell-based qHTS assay (AID 1963592); further: nearly all actives have a fitted effect of over 50% in size; further: potency means the concentration at half of the fitted maximal effect
Beta-2 adrenergic receptor (Homo sapiens), sequence (P07550 whole entry, looked up): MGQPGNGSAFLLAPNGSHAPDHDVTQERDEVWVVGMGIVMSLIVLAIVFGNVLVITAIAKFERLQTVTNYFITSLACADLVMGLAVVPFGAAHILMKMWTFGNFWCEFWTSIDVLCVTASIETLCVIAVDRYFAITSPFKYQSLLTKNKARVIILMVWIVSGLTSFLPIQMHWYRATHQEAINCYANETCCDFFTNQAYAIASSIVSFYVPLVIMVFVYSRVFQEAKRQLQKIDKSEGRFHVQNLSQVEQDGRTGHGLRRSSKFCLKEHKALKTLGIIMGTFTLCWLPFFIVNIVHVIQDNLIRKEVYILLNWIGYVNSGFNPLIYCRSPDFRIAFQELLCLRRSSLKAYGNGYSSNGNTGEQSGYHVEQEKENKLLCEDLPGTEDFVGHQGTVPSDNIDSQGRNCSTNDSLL
Method in brief: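 Cells (CHO, stable ADRB2 overexpression) incubated 18-20hr at 37C; compounds added from DMSO; agonist mix (1nM isoproterenol, 100uM IBMX, 25uM Ro-20-1724) added; 0.5hr RT; d2-cAMP and anti-cAMP-cryptate added; 1hr RT; 665/615 nm read.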

[16] = molecular target: Beta-2 adrenergic receptor (Homo sapiens) (UniProt P07550); experiment: Adrenergic beta2 receptor (ADRB2) small molecule agonists, cell-based qHTS assay (AID 1963593);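 further: CHO cells stably overexpressing human ADRB2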
Method in brief: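 CHO cells stably over-expressing ADRB2 were plated overnight at 37C, then dosed with compounds plus a stimulation mix containing 100uM IBMX and 25uM Ro-20-1724 for 0.5hr at room temperature. cAMP was measured by HTRF competition, 1hr.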

[17] = molecular target: D(2) dopamine receptor (Homo sapiens) (UniProt P14416); experiment: Dopamine D2 receptor (DRD2) small molecule agonists, cell-based qHTS assay (AID 1963594); further: nearly all actives have a fitted effect of over 35% in size
D(2) dopamine receptor (Homo sapiens), sequence (P14416 whole entry, looked up): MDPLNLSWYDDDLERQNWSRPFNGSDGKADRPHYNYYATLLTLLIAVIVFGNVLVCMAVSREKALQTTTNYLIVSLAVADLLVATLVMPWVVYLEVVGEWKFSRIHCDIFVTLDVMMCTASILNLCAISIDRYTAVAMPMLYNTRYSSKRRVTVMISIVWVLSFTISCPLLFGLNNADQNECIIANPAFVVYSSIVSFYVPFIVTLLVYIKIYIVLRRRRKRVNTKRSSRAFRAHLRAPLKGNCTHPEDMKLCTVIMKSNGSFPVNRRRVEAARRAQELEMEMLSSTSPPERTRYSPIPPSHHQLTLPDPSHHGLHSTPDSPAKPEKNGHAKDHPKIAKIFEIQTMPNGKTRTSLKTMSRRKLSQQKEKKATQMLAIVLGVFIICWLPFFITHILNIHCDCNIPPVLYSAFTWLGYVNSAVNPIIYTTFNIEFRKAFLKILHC
Method in brief: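 HEK293 cells stably expressing DRD2 were cultured 24 h at 37 C, then given Ro20-1724 (0.1 mM final) and compounds for 10 min at room temperature. NKH477 (200nM) was then added for 30 min. cAMP was read by HTRF.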

[18] = molecular target: D(2) dopamine receptor (Homo sapiens) (UniProt P14416); experiment: Dopamine D2 receptor (DRD2) small molecule antagonists, cell-based qHTS assay (AID 1963595; active means well fitted inhibition curve with a large enough effect in the signal ratio in the repeat runs, with a control signal flat; the % refers to the signal ratio)
Method in brief: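 Antagonist mode in DRD2-HEK293 cells: after compound addition with 0.1 mM Ro20-1724, cells received quinpirole (12 nM) and NKH477 (200 nM) for 30 min at room temperature; HTRF cAMP read after 1 h detection.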

[19] = cAMP Responsive Elements (CRE) small molecule antagonists, cell-based qHTS assay (AID 1963591; active means well fitted inhibition curve with a large enough effect in the signal ratio in the repeat runs, not every such curve was filed as active; the % refers to the signal ratio)
Method in brief: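 CRE-bla HEK293T cells were plated 18 h at 37 °C/5% CO2, pinned with compound in DMSO, then stimulated with NKH477 at 0.25 uM final for 3 h. LiveBLAzer B/G FRET substrate was added and plates incubated 2 h at room temperature.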

[20] = cAMP Responsive Elements (CRE) small molecule agonists, cell-based qHTS assay (AID 1963590)
Method in brief: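 CRE-bla HEK 293T cells in DMEM with 10% dialyzed FBS, NEAA, pyruvate and 25 mM HEPES were plated 18 h at 37 C/5% CO2, then exposed to compounds in DMSO for 3 h before LiveBLAzer B/G FRET substrate addition.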

Row | SMILES | Potency [1] | Potency [2] | Potency [3] | Potency [4] | Potency [5] | Potency [6] | Potency [7] | Potency [8] | Potency [9] | Potency [10] | Potency [11] | Potency [12] | Potency [13] | Potency [14] | Potency [15] | Potency [16] | Potency [17] | Potency [18] | Potency [19] | Potency [20]
1 | CCCC(=O)OC(C)(C)Cc1ccccc1 | inactive | inactive | inactive | inactive | inactive | inactive | inactive | inactive | inactive | inactive | inactive | inactive | inactive | inactive | inactive | inactive | inactive | inactive |  | 
2 | O=C1c2ccccc2C(=O)c2c(O)ccc(O)c21 | inactive | inactive | inactive | inactive | inactive | inactive | inactive | inactive | inactive | inactive | inactive | inactive |  | inactive | inactive | inactive | inactive | inactive | inactive | 
3 | Cc1ccc(C(C)(C)C)c(O)c1 | inactive | inactive | inactive | inactive | inactive | inactive | inactive | inactive | inactive | inactive | inactive |  |  | inactive | inactive |  | inactive | inactive |  | 
4 | CCc1cccc(N(C)C(N)=Nc2cccc3ccccc23)c1 | inactive | inactive | inactive | inactive | inactive | inactive | inactive | inactive | inactive | inactive |  | inactive | inactive | inactive | inactive | inactive | inactive | inactive | inactive | inactive
5 | Cc1cc(O)c(Cl)c(C)c1Cl | inactive | inactive | inactive | inactive | inactive | inactive | inactive | inactive | inactive | inactive |  | inactive |  | inactive | inactive | inactive | inactive | inactive |  | inactive
6 | Clc1cccc(Cl)n1 | inactive | inactive | inactive | inactive | inactive | inactive | inactive | inactive | inactive |  | inactive | inactive | inactive | inactive | inactive | inactive | inactive | inactive | inactive | inactive
7 | C[C@H]1[C@H](NC(=O)/C(=N/OC(C)(C)C(=O)O)c2csc(N)n2)C(=O)N1S(=O)(=O)O (stereo in doubt) | inactive | inactive | inactive | inactive | inactive | inactive | inactive | inactive | inactive | inactive |  |  |  |  | inactive |  | inactive | inactive |  | inactive
8 | CCOC(=O)[C@@H](C)Oc1ccc(Oc2nc3ccc(Cl)cc3o2)cc1 | inactive | inactive | inactive | inactive | inactive | inactive | inactive | inactive | inactive | inactive | inactive | inactive | inactive | inactive | inactive | inactive | inactive | inactive | inactive | 
9 | Nc1nc2ccccc2n1Cc1ccc(F)cc1 | inactive | inactive | inactive | inactive | inactive | inactive | inactive | inactive | inactive | inactive |  |  | inactive | inactive | inactive |  | inactive | inactive | inactive | inactive
10 | Cc1cccc(OCC(O)CNC(C)(C)C)c1C (stereo unspecified) | inactive | inactive | inactive | inactive | inactive | inactive | inactive | inactive | inactive | inactive | inactive | inactive | inactive |  | 7.5 nM (active) |  |  | inactive |  | inactive
11 | CCCCCOC(=O)CCCCC | inactive | inactive | inactive | inactive | inactive | inactive | inactive | inactive | inactive | inactive | inactive | inactive | inactive |  | inactive | inactive | inactive | inactive | inactive | inactive
12 | O=C(CN1CCNCC1)NC1CCCCC1 | inactive | inactive | inactive | inactive | inactive | inactive | inactive | inactive | inactive | inactive | inactive |  | inactive | inactive | inactive |  | inactive | inactive | inactive | inactive
13 | C1CCOC1 | inactive | inactive | inactive | inactive | inactive | inactive | inactive | inactive | inactive | inactive |  | inactive | inactive | inactive | inactive |  | inactive | inactive | inactive | inactive
14 | CNCCC(Oc1ccc(C(F)(F)F)cc1)c1ccccc1 (stereo unspecified) | 26.9 µM (active) | 38.4 µM (active) | inactive | inactive | inactive | inactive | inactive | inactive | inactive | inactive |  |  |  |  | inactive |  | inactive | inactive | inactive | inactive
15 | C/C(=C(/OCCOc1ccc(Cl)cc1)c1ccc(Cl)cc1Cl)n1ccnc1 | 13.3 µM (active) | inactive | inactive | inactive | inactive | inactive | inactive | inactive | inactive | inactive |  | inactive |  | inactive | inactive | inactive | inactive | inactive | inactive | inactive
16 | Cc1ccc2c(Br)cc(Br)c(O)c2n1 | inactive | inactive | inactive | inactive | inactive | inactive | inactive | inactive | inactive | inactive | inactive |  | inactive | inactive |  |  | inactive | inactive |  | inactive
